Reference: the supplement of paper PMC3334620
The full ranking holds about 33,000 sequences; the median of “E-score (-0.5 to 0.5)” is about -0.043, and the highest 2% start at about 0.37. For the sample, the highest values were picked, then their nearest neighbours and some sequences at random.

target: T1, Upc2 (UniProt Q12151); experiment: PBM E-score (8-mer binding enrichment) (E-score (-0.5 to 0.5)); higher = stronger / more preferred TF binding; conditions: protein concentration: 200 nM; construct: GST-full length
T1 sequence: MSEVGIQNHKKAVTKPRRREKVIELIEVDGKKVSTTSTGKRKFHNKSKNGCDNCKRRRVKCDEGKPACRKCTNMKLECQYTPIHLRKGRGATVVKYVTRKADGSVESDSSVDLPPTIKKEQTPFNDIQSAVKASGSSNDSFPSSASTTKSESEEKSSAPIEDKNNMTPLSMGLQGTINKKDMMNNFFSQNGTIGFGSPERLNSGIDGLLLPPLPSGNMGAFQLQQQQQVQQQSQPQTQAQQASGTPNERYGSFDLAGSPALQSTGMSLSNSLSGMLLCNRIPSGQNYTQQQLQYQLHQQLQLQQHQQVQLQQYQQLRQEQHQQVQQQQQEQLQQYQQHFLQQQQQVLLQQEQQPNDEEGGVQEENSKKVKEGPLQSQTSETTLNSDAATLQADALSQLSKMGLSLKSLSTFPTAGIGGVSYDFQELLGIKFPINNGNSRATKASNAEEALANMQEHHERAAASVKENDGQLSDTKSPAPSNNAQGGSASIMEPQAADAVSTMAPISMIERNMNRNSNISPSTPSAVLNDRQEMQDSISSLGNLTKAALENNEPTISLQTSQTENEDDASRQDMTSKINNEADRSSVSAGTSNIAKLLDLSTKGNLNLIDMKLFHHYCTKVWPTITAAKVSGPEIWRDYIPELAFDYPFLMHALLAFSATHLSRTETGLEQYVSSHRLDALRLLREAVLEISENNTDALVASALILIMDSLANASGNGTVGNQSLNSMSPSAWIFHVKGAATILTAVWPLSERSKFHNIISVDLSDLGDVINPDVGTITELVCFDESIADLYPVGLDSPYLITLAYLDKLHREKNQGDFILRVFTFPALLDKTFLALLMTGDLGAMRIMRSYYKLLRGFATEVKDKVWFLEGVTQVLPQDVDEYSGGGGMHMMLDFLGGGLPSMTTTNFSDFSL
Outline: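 Detection of bound protein used fluorescent anti-GST, with scans normalised by masliner. The proteins were GST-tagged yeast transcription factors applied at about 100-200 nM to universal all-10-mer Agilent arrays made double-stranded by primer extension. Each ungapped eight-base word, pooled with its reverse complement, was scored with an E-score from the Universal PBM Analysis Suite.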

Row | Sequence | PBM E-score
1 | TGCTAGCA | -0.0249
2 | ACGAGGCC | 0.381
3 | AGTTTGGA | -0.014
4 | ACACCGTA | 0.321
5 | CTGGTACA | -0.0228
6 | AGAGAATG | 0.0339
7 | GGGTTACC | 0.0304
8 | CAAATCTG | -0.272
9 | GACCAAGC | -0.234
10 | ATACGGGA | 0.382
11 | CACGTAGA | 0.0732
12 | ACCAGAAT | -0.00733
13 | GGAAGCGA | 0.145
14 | AAACGGCC | 0.359
15 | AGCCGAAG | -0.185
16 | CTGTCGTC | 0.00126
17 | CAACCTCG | 0.196
18 | AAGTACGT | 0.154
19 | GCGAGAGC | 0.23
20 | CGTTAAAC | 0.411
21 | CGCGTAAG | 0.205
22 | TCGACGAA | -0.018
23 | CGACCCTC | 0.0606
24 | CCGAGTCC | -0.0483

Row | Sequence | PBM E-score
25 | CCGGTACG | 0.421
26 | CTAGCCCA | -0.335
27 | CCACCGTA | 0.399
28 | CTTCTTAA | 0.0092
29 | AGCAGAAG | -0.255
30 | GGTCGTGA | -0.0444
31 | CTCGAGCC | 0.135
32 | CCGTCCAC | -0.0949
33 | ACGTGCTA | 0.207
34 | ACCGTAGA | 0.178
35 | AACAATCA | -0.0313
36 | AAGTACGC | 0.115
37 | CCGCCCAG | -0.0999
38 | ACGACGGA | 0.37
39 | GCGTATAA | 0.444
40 | AGTATGTA | 0.0299
41 | GTGCTATA | 0.128
42 | AGCAGCAC | -0.113
43 | ATCGTTTG | 0.452
44 | AAGCTGGT | -0.0392
45 | ATTTTTCG | 0.0906
46 | ATACGCAG | 0.352
47 | CGGAAGTA | 0.0369
48 | CGCAAACG | 0.412

Row | Sequence | PBM E-score
49 | CTGTACAA | 0.0214
50 | AAATGCAG | -0.0984
51 | CTCGTTAA | 0.466
52 | CGCATACG | 0.439
53 | GACGAATC | 0.138
54 | ACGATTTG | 0.28
55 | GTGTCGGA | 0.0733
56 | GGTATACC | 0.214
57 | GACTGGAC | -0.215
58 | GTACGCAA | 0.247
59 | ACTTACGA | 0.382
60 | ACCTTGGG | -0.219
61 | AATCGATT | 0.128
62 | GACGAACA | 0.0681
63 | ACCATTAC | 0.17
64 | ACGAGAGC | 0.375
65 | ATGCAACG | 0.113
66 | ATTCGTCC | 0.0624
67 | CACGATTC | 0.258
68 | CATAGGTC | -0.0923
69 | AGTCTCTA | -0.0101
70 | CAGGAACC | -0.161
71 | ACAAGCCC | -0.1
72 | CCTATACG | 0.487

Row | Sequence | PBM E-score
73 | ACACGAGC | 0.273
74 | CATCGTTC | 0.416
75 | GCAAACGC | 0.25
76 | AATACGCC | 0.00457
77 | GGATCGGA | 0.0439
78 | CTTGATCA | -0.14
79 | ACATGCGA | 0.128
80 | GCGTAAAC | 0.352
81 | GATTCACC | -0.129
82 | AACGACCA | 0.405
83 | CCGGAACG | 0.376
84 | CCATACGG | 0.396
85 | CATCTGGG | -0.133
86 | ACGAGTCT | 0.293
87 | AGTCTTTC | -0.0324
88 | GCGTACAA | 0.324
89 | AGAGCTAG | -0.113
90 | GCTTACAA | -0.0171
91 | CTACGGAC | -0.0487
92 | GAAATGTC | -0.0124
93 | TCAGTCCA | -0.272
94 | GTACGGGA | 0.389
95 | AGCTTTAC | 0.192
